Compounds with a hit are over-represented: about 15% of the library has one in this group of screens.
RORgamma inh – blocks mouse ROR gamma transcriptional activity; P51450; Drosophila S2 Gal4-RORgamma UAS-luciferase reporter, 20 h; Potency, µM (series often up to 53.6 µM), for inactives: top-dose activity change, negative = inhibition, actives largely listed as inhibitors; 5.4% of 310,000 active; further: nearly all actives have a fitted effect of over 60% in size
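A Gal4/UAS one-hybrid system in insect cells: metallothionein-promoter Gal4–ROR gamma fusion plus Photinus luciferase reporter. Copper sulfate 700 uM final, 20 hr ambient incubation, luminescent detection after 10 min with reagent.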
ALOX12 inh – blocks human arachidonate 12S-lipoxygenase; Potency, µM (doses to about 108 µM), for the others: at the top dose activity change, negative = inhibition, usual class: inhibitors; purified 12hLO, xylenol orange hydroperoxide absorbance; AID 1671190; 1.1% of 580,000 active
Target sequence (P18054 whole entry, looked up): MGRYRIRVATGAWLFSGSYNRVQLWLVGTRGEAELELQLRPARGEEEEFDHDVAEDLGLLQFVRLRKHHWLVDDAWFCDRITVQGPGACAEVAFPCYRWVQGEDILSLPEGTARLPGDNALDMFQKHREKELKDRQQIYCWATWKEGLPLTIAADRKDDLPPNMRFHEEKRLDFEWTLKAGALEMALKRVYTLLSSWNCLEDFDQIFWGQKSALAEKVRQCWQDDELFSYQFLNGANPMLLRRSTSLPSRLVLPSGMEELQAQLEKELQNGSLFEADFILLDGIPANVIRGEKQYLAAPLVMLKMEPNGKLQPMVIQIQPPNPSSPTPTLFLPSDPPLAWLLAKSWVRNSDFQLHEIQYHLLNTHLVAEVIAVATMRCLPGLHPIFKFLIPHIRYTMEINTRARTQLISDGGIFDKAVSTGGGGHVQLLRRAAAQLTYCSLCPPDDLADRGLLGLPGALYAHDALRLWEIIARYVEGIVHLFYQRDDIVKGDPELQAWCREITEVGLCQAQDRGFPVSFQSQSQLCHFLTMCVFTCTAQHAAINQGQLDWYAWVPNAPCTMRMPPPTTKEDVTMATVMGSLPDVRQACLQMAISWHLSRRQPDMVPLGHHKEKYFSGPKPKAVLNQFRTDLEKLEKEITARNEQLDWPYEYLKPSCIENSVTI
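Purified human 12hLO at 150 nM in 25 mM Hepes, 0.01% Triton X-100, pH 7.0, preincubated 15 min at room temperature with compound. Reaction started with 40 uM arachidonic acid, 30 min at room temperature. Hydroperoxide measured by Fe-xylenol orange, 573/405 nm absorbance ratio.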
ELG1 repair inh – ELG1-dependent DNA repair inhibition. HEK293T ELG1-luciferase reporter, luminescence, 16 h; DNA damage induced by 5-fluorouridine. Potency, µM (highest dose often 46.1 µM), for the others: at the highest dose activity change, negative = inhibition, usual class: inhibitors. 2.3% of 330,000 active. AID 504467; further: nearly all actives have a fitted effect of over 55% in size
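Quantitative HTS, concentration-response format. 2,000 cells/well co-treated with 5-fluorouridine and compound, 16 hr in 5% CO2 at 37 °C; ONE-Glo luminescence read after 30 min.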
TDP1 cell CPT – DT40-hTDP1 cell growth loss with CPT; chicken DT40 Tdp1-/-;hTDP1 cells + 20 nM CPT, ATP luminescence, 48 h; Potency, µM (series often up to 46.2 µM), for inactives: at the top dose activity change, negative = growth inhibition, most hits filed as inhibitors; 12% of 420,000 active; further: nearly all actives have a fitted effect of over 55% in size
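Cell growth measured by CellTiter-Glo luminescence after a minimum 48 h, 37 C compound exposure with 20 nM CPT in Tdp1-knockout DT40 cells stably expressing hTDP1, seeded 400/well; qHTS titration format.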
TDP1 cell noCPT – qHTS for Inhibitors of human tyrosyl-DNA phosphodiesterase 1 (TDP1): qHTS in cells in absence of CPT. DT40 Tdp1-/- hTDP1 cells, no CPT, ATP luminescence, 48 h. Potency, µM (highest dose often 46.2 µM), for the others: at the top dose activity change, negative = growth inhibition, actives largely listed as inhibitors. 15% of 420,000 active. AID 686978, 2013; further: nearly all actives have a fitted effect of over 55% in size
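Camptothecin absent (DMSO only). Human TDP1-complemented DT40 knockout cells, 400 cells/well, 37 °C for minimum 48 hr; ATP measured via CellTiter-Glo, 30 min dark incubation, luminescence.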
VP16 counter – inhibits Gal4-VP16 luciferase reporter, ROR gamma counter-screen; Potency, µM (highest dose often 53.6 µM), for the others: at the highest dose activity, negative = inhibition, actives largely listed as inhibitors; Drosophila S2 Gal4-VP16 UAS-luciferase, luminescence, 20 h; 3.5% of 310,000 active; AID 2546;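 further: Gal4-VP16 expression switched on by copper sulfate through the metallothionein promoter; nearly all actives have a fitted effect of over 50% in size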
Active calls of the source: *; ? = inconclusive; . = not tested or not shown; [ ] = remark or other dose. The call rests on the fitted dose curve; in most records, active means well fitted curve in the direction sought with a large enough effect; inconclusive means small, poorly fitted or top-dose-only effect, or another doubt; inactive means no such curve, though single readings can be large; an effect the other way counts as inactive or inconclusive. On the % scale 0 is the no-effect control and ±100 the full control effect; potency means the concentration at half of the fitted maximal effect.

SMILES | RORgamma inh | ALOX12 inh | ELG1 repair inh | TDP1 cell CPT | TDP1 cell noCPT | VP16 counter
COc1ccc(C(=O)N/C(=C\c2ccco2)C(=O)NCc2ccco2)cc1 | -6.8% | -22.2% | -10.1% | -9.2% | 14.6% | -2.2%
Cc1csc(=Nc2ccc(S(=O)(=O)N3CCOCC3)cc2)n1Cc1ccco1 | ? | -2.9% | 14.6µM* | 23.1µM* | 23.1µM* | 1.0%
CC(C)C1C(=O)N(Cc2cn(CC3CCCCC3)nn2)CCS(=O)(=O)N1Cc1ccc(-c2ccc(F)cc2)cc1 (stereo not drawn) | . | -2.6% | . | -20.3% | 9.2µM* | .
CNC(=S)N(Cc1ccco1)Cc1cc2cc(OC)c(OC)cc2[nH]c1=O | 2.8% | -2.6% | 1.4% | 3.3% | 0.2% | -12.2%
CCOc1ccc2nc(NC(=O)CSC3=NCCS3)sc2c1 | 14.1µM* | 4.1% | -0.6% | 23.1µM* | ? | -17.7%
COC(=O)c1cc2c(n1S(=O)(=O)c1ccc(C)cc1)C(=O)C(=O)c1[nH]cc(C(=O)OCc3ccccc3)c1-2 | . | . | . | 0.82µM* | 1.64µM* | .
COc1ccc(Cn2cc(C(=O)c3ccc(Cl)cc3)c(=O)c3cc4c(cc32)OCO4)cc1 | . | -8.9% | . | ? | 23.1µM* | .
O=C(Nc1ccc(Cl)cc1)N1CCn2c(nnc2-c2ccccc2)C1 | . | -12.5% | . | . | . | .
C=CCN1CCN(C(=O)CCC[C@@H]2[C@H]3CCCN4CCC[C@@H](CN2Cc2cccnc2)[C@@H]34)CC1 | . | 70.4% | . | . | . | .
COc1ccc(C(=O)COc2cccc(NC(=O)c3ccco3)c2)cc1 | ? | ? | ? | ? | 18.4µM* | 0.7%
Cc1ccc(C(=O)c2ccccc2C(=O)OCC(=O)Nc2cccc([N+](=O)[O-])c2)cc1 | ? | -25.7% | ? | 18.4µM* | ? | ?
CCOc1ccc(-n2nnc3c(=O)n(Cc4nc(-c5ccc(SC)cc5)no4)cnc32)cc1 | . | -10.9% | . | . | . | .
CCCCCCCC/C=N/NC(=O)c1ccc(C(C)(C)C)cc1 | . | 55.3% | . | . | . | .
Cc1cccc(N2NC3(CCCC(C)C3)NC2=S)c1C (stereo not drawn) | . | 8.91µM* | . | . | . | .
Cc1nc2ncccn2c1C(=O)N[C@H]1[C@H]2CCO[C@H]2[C@@H]1N(C)C | . | 37.6% | . | . | . | .
COc1ccc(NC(=O)c2cc(-c3cc(Cl)ccc3C)n[nH]2)cc1OC | . | -6.2% | . | ? | ? | .
COc1cccc(C(=O)Nc2cccc(OCC(=O)c3ccccc3)c2)c1 | -43.9% | -10.5% | ? | 23.1µM* | ? | ?
CC(C)C[C@H](NC(=O)c1[nH]cnc1C(=O)N[C@@H](C)c1ccccc1)C(=O)OCc1ccccc1 | ? | . | ? | 29.1µM* | 25.9µM* | ?
COc1ccc(S(=O)(=O)N(CC(=O)NCCSc2ccc(C)cc2)c2ccc(C)cc2)cc1 | . | ? | . | 18.4µM* | 23.1µM* | .
O=C(CSc1nc2cc(C(F)(F)F)ccc2s1)c1ccc2c(c1)CCCC2 | . | -6.0% | . | . | . | .
FC(F)(F)c1ccc(C2[C@H]3CN(Cc4cccnc4)[C@H](c4ccccc4)C34CC2(c2ccccc2)C4)cc1 (stereo partly drawn) | ? | -0.5% | 22.4% | 18.4µM* | ? | -12.0%
COc1ccc(-c2nn(C)c3sc(C(=O)N4CCN(c5cc(Cl)ccc5C)CC4)cc23)cc1OC | . | -23.9% | . | 14.6µM* | 18.4µM* | .
CCCC12CN3CC(CCC)(CN(C1)C3c1ccc(OC(C)C)cc1)C2=O (stereo not drawn) | . | -15.8% | . | ? | 16.4µM* | .
CCN(CC)C(=O)C1=C(C)N(Cc2ccc(C(C)(C)C)cc2)C(=O)C(CC(=O)NC(c2ccccc2)c2ccccc2)C1 (stereo not drawn) | . | -2.1% | . | 13µM* | 11.6µM* | .
CC(C)CC(=O)NC(=S)Nc1ccc(S(=O)(=O)NC(C)(C)C)cc1 | ? | -24.2% | -27.6% | ? | 23.1µM* | ?
SMILES | RORgamma inh | ALOX12 inh | ELG1 repair inh | TDP1 cell CPT | TDP1 cell noCPT | VP16 counter
O=C(Cc1csc(N2CCOCC2)n1)N/N=C/c1ccc(Cl)cc1Cl | ? | ? | 23.1µM* | ? | ? | -2.7%
CCCCCC[n+]1ccccc1/C=C/c1ccc(N(C)C)cc1 | . | ? | . | 0.058µM* | 0.0517µM* | .
O=C(NCc1cccnc1)C1CCN(S(=O)(=O)c2cccnc2)CC1 | 8.0% | 130.5% | 13.1% | -10.0% | -20.2% | 0.8%
CCOc1cc(/C=C2\SC(=N)N(c3nccs3)C2=O)ccc1OCCN1CCOCC1 | 0.562µM* | -11.2% | ? | 16.4µM* | 20.6µM* | 2.82µM*
Cc1ccc(-c2cc(-c3ccccc3O)nc(N/N=C/c3cccnc3)n2)cc1 | ? | 16.4% | ? | 16.4µM* | 11.6µM* | ?
Cc1cccc(C2(C(=O)NC3CCC(C)CC3)CCC2)c1 (stereo not drawn) | . | 41.3% | . | . | . | .
CCOC(=O)C1=C(C)NC(=O)NC1c1cn(-c2ccccc2)nc1-c1ccc(OC(C)C)cc1 (stereo not drawn) | . | -7.3% | . | ? | 16.4µM* | .
CC(=O)Oc1ccc(OC(C)=O)c2c1CC(C)=C(C)C2 | -19.2% | 15.9% | -21.2% | 13µM* | 13µM* | ?
COc1cc2c(cc1OC)CN(c1ncccc1[N+](=O)[O-])CC2 | 0.0% | ? | ? | 0.6% | -23.7% | ?
Cc1cc(SCC(=O)c2ccccc2)nc(C)n1 | -15.2% | ? | ? | -25.3% | -23.4% | -9.9%
CCc1nc2c(OCc3ccc(Cl)cc3Cl)cccn2c1N(C=O)Cc1ccc(OC)cc1 | . | -25.2% | . | ? | 23.1µM* | .
COC(=O)c1cnc(N2CCCCC2C)c2ccccc12 (stereo not drawn) | . | -24.8% | . | . | . | .
Cc1cc(Cl)c(Cl)cc1S(=O)(=O)NCCCO | . | -14.9% | . | . | . | .
N=c1ccn(Cc2ccc(Cl)cc2)cc1 | -35.3% | 5.6% | 5.17µM* | 5.17µM* | 3.66µM* | -15.5%
CC1CCN(CCCNS(=O)(=O)c2ccc3c(c2)CCN3C(=O)C2CC2)CC1 | -2.1% | 2.5% | 2.0% | -22.8% | -8.1% | 4.4%
O=C(O)c1ccccc1-c1ccccc1C(=O)Nc1ccc2c(c1)oc(=O)c1ccccc12 | . | -8.7% | . | ? | 13µM* | .
